From PubChem
Compounds with a hit are over-represented: about 4% of the library has one in this group of screens.
rat GALR2 ag – agonists of rat galanin receptor 2 (GALR2). Galanin receptor type 2 (Rattus norvegicus), O08726. cell-based GALR2 agonist screen. activation, % at 10 µM. hit rate 0.5% among 16,000. AID 833, 2007; in the data active = activation above about 15%
Target sequence (O08726 whole entry, looked up): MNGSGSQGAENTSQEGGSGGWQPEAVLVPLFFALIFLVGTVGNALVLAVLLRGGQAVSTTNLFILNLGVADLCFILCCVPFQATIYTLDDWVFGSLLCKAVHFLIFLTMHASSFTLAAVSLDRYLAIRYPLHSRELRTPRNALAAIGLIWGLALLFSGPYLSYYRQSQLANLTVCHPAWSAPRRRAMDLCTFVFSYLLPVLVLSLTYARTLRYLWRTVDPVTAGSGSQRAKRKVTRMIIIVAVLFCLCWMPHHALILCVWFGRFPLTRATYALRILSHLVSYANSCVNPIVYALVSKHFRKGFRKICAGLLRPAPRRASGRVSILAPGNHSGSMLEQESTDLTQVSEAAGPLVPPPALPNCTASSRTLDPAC
NOTCH agonist – agonists of NOTCH signaling; NOTCH signaling luciferase reporter cells, luminescence; activation, % at 2.5 µM; hit rate 0.4% among 15,000; AID 434982, 2010; in the data active = activation above about 2.2%
luminol inh ctr – counter-screen for Nox1 inhibitors: inhibitors of luminol chemiluminescence | AID 1823, 2009 | HRP/luminol/H2O2 chemiluminescence counterscreen | hit rate 0.4% among 16,000 | inhibition, % at 6.7 µM; note: reference of the scale not given here
Nox1 inhibitor – inhibitors of human NADPH oxidase 1 (Nox1); HT29 cells, luminol chemiluminescence ROS; inhibition, % at 6.7 µM; hit rate 0.81% among 16,000; AID 1792, 2009
PME-1 Maybridge – inhibitors of human PME-1 in Maybridge library; hit rate 0.5% among 16,000; recombinant PME-1, FP-Rh probe fluorescence polarization; inhibition, % at 9 µM; in the data active = inhibition above about 30%
S1P1 agonist – activates the human S1P1 receptor; S1P1 agonist cell-based reporter assay; activation, % at 4.5 µM; hit rate 1.5% among 16,000; AID 1044, 2008; in the data active = activation above about 80%
A number is an active result. Cut-off read from the data, not from the text of the source, unless noted: active = inhibition above about 75%; inactive = the rest.

`Cn1c(-c2ncc(C(F)(F)F)cc2Cl)n[nH]c1=S` gave rat GALR2 ag inactive, NOTCH agonist inactive, luminol inh ctr inactive, Nox1 inhibitor inactive, PME-1 Maybridge inactive and S1P1 agonist 93.
For CCSC(SCC)[C@@H](O)[C@H](O)[C@H](O)[C@@H](O)CO the results were rat GALR2 ag inactive, NOTCH agonist inactive, luminol inh ctr inactive, Nox1 inhibitor inactive, PME-1 Maybridge inactive and S1P1 agonist inactive.
OC[C@@H](O)[C@H](O)[C@H](O)[C@@H](O)C(SCc1ccccc1)SCc1ccccc1 was read as rat GALR2 ag inactive, NOTCH agonist inactive, luminol inh ctr inactive, Nox1 inhibitor inactive, PME-1 Maybridge inactive and S1P1 agonist 103.
Cn1c(C(F)(F)F)n[nH]c1=S was read as rat GALR2 ag inactive, NOTCH agonist inactive, luminol inh ctr inactive, Nox1 inhibitor inactive, PME-1 Maybridge inactive and S1P1 agonist inactive.
Screening COc1cc(C(=O)NNS(=O)(=O)c2ccc(Cl)cc2)c(-n2c(C)ccc2C)cc1OC returned rat GALR2 ag inactive, NOTCH agonist inactive, luminol inh ctr inactive, Nox1 inhibitor inactive, PME-1 Maybridge inactive and S1P1 agonist inactive.
Screening C#CC(CC)(CC)N=Cc1cc(Br)ccc1OCC returned rat GALR2 ag inactive, luminol inh ctr inactive, Nox1 inhibitor inactive, PME-1 Maybridge inactive and S1P1 agonist 123.
`Cc1noc2[nH]cnc(=S)c12` gave rat GALR2 ag inactive, NOTCH agonist inactive, luminol inh ctr inactive, Nox1 inhibitor inactive, PME-1 Maybridge inactive and S1P1 agonist inactive.
`O=C(O)c1ccc(OCc2ccccc2)cc1` gave rat GALR2 ag inactive, NOTCH agonist inactive, luminol inh ctr inactive, Nox1 inhibitor inactive, PME-1 Maybridge inactive and S1P1 agonist inactive.
Screening c1ccc(COc2ccc(CCC3OCCO3)cc2)cc1 returned rat GALR2 ag 15, NOTCH agonist inactive, luminol inh ctr inactive, Nox1 inhibitor inactive, PME-1 Maybridge inactive and S1P1 agonist inactive.
CCOc1ccccc1/C=N/NC(=O)N/N=C/c1ccccc1OCC was read as rat GALR2 ag inactive, NOTCH agonist inactive, luminol inh ctr inactive, Nox1 inhibitor inactive, PME-1 Maybridge inactive and S1P1 agonist inactive.
`S=c1nc[nH]c2[nH]ncc12` gave rat GALR2 ag inactive, NOTCH agonist inactive, luminol inh ctr 80, Nox1 inhibitor inactive, PME-1 Maybridge inactive and S1P1 agonist inactive.
For N#Cc1cccc(NCCN2CCNC2=O)n1 the results were rat GALR2 ag 47, NOTCH agonist inactive, luminol inh ctr inactive, Nox1 inhibitor inactive, PME-1 Maybridge inactive and S1P1 agonist inactive.
O=C(Nc1ccc(F)c(F)c1)C1CCC1 was read as rat GALR2 ag inactive, NOTCH agonist inactive, luminol inh ctr inactive, Nox1 inhibitor inactive, PME-1 Maybridge inactive and S1P1 agonist inactive.
Screening NC(=O)c1ncccc1C(=O)O returned rat GALR2 ag inactive, NOTCH agonist inactive, luminol inh ctr inactive, Nox1 inhibitor inactive, PME-1 Maybridge inactive and S1P1 agonist inactive.
For CCCCN(C)S(=O)(=O)c1cccc2c(N)cccc12 the results were rat GALR2 ag inactive, NOTCH agonist inactive, luminol inh ctr inactive, Nox1 inhibitor inactive, PME-1 Maybridge inactive and S1P1 agonist inactive.
For O=C(NC(COC(=O)OCc1ccccc1)C(=O)O)OCc1ccccc1 (configuration not stated) the results were rat GALR2 ag inactive, NOTCH agonist inactive, luminol inh ctr inactive, Nox1 inhibitor inactive, PME-1 Maybridge inactive and S1P1 agonist inactive.
For Cc1ccc(S(=O)(=O)OC2CC3CC2C([N+](=O)[O-])C3)cc1 (configuration not stated) the results were rat GALR2 ag inactive, NOTCH agonist inactive, luminol inh ctr inactive, Nox1 inhibitor inactive, PME-1 Maybridge inactive and S1P1 agonist inactive.
Screening CC(C)(C)OC(=O)NCc1n[nH]c(=S)n1-c1ccccc1 returned rat GALR2 ag inactive, NOTCH agonist inactive, luminol inh ctr 97, Nox1 inhibitor inactive, PME-1 Maybridge inactive and S1P1 agonist inactive.
CC(C)(C)OC(=O)NCc1n[nH]c(=S)n1C1CC1 was read as rat GALR2 ag inactive, NOTCH agonist inactive, luminol inh ctr inactive, Nox1 inhibitor inactive, PME-1 Maybridge inactive and S1P1 agonist inactive.
Screening N#CC(C#N)=CNNc1ncnc2sccc12 returned rat GALR2 ag inactive, NOTCH agonist inactive, luminol inh ctr inactive, Nox1 inhibitor inactive, PME-1 Maybridge inactive and S1P1 agonist inactive.
Screening Cc1cccc(NNC(=O)C2CCC2)c1 returned rat GALR2 ag inactive, NOTCH agonist inactive, luminol inh ctr 101, Nox1 inhibitor inactive, PME-1 Maybridge inactive and S1P1 agonist inactive.
